Records with an inconclusive call do not appear. Calls of active or inactive are those of the source. The call rests on the fitted dose curve; in most records, active means well fitted inhibition curve with a large enough effect; inconclusive means small, poorly fitted or top-dose-only effect; inactive means no such curve, though single readings can be large or run the other way. Where a SMILES comes first, the peptide text is derived from it. The star is where a group is joined. Cbz = O=C(OCc1ccccc1)*

Results on eleven compounds are retold here after PubChem BioAssay AID1508633 (National Center for Advancing Translational Sciences (NCATS), 2021).

The test system of this test is zebrafish ABCB5 (Abcb5) multidrug transporter. Description: qHTS for characterization and localization of zebrafish homologs of the human ABCB1 multidrug transporter: ABCB5 transfected cells. Particulars: CellTiter-Glo luminescence viability, 72 h; series mostly up to 46.1 µM. The method, boiled down: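 Empty-vector, P-gp-overexpressing MDR-19 and zebrafish abcb4- or abcb5-transfected cells were exposed to ~90 P-gp substrates at varying concentrations for 72 h at 37C. Viability was read by CellTiter-Glo luminescence; cytotoxic meant inhibitory curve class, >50% maximal response and AC50 < 10 uM.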
Turning to `CN(C)C1CCN(C(=O)c2ccc(NC(=O)Nc3nc(N4CCOCC4)nc(N4CCOCC4)n3)cc2)CC1`, the Potency is 4.69 µM (active).
With `CC(C)C[C@@H](C=O)NC(=O)[C@H](CC(C)C)NC(=O)[C@H](CC(C)C)NC(=O)OCc1ccccc1` (Cbz-Leu-Leu-Leu-aldehyde), the Potency is 1.18 µM (active).
The result for `CC[n+]1c(-c2ccccc2)c2cc(N)ccc2c2ccc(N)cc21` reads 11.8 µM (active); that for `COc1cc(N2CCC(O)CC2)ccc1Nc1nc(Nc2ccccc2S(=O)(=O)C(C)C)c2[nH]cnc2n1`, “inactive”; that for `C[C@@]12O[C@@H](C[C@]1(O)CO)n1c3ccccc3c3c4c(c5c6ccccc6n2c5c31)CNC4=O`, 5.26 µM (active).
In the case of `CN(C)c1ccc(C(=C2C=CC(=[N+](C)C)C=C2)c2ccc(N(C)C)cc2)cc1`, the Potency was 0.935 µM (active).
On to `C[C@@H](Oc1cc(-n2cnc3ccc(CN4CCN(C)CC4)cc32)sc1C(N)=O)c1ccccc1C(F)(F)F`, for which the Potency is 4.18 µM (active).
For `CC(=O)C1(O)Cc2c(O)c3c(c(O)c2C(OC2CC(N)C(O)C(C)O2)C1)C(=O)c1c(O)cccc1C3=O` (stereo unspecified), the Potency was 0.059 µM (active).
On to `COc1cc2c(NC3CCN(C(C)C)CC3)nc(N3CCCN(C)CC3)nc2cc1OCCOCCN(C)C`, for which the Potency result is “inactive”.
`C=CCn1c(=O)c2cnc(Nc3ccc(N4CCN(C)CC4)cc3)nc2n1-c1cccc(C(C)(C)O)n1`: the Potency is 2.35 µM (active).
In the case of `Cc1cc(N)c2ccccc2[n+]1CCCCCCCCCC[n+]1c(C)cc(N)c2ccccc21` it was 8.33 µM (active).
